NS1 inh: blocks influenza NS1 protein function; AID 2326; Potency, µM (highest dose often 46.1 µM), for inactives: top-dose activity, positive = more growth; 0.4% of 270,000 active; also: potency is read from the fitted curve at half-maximal effect; actives are rising curves; nearly all actives have a fitted effect of over 50% in size
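Growth recovery, yeast-based: influenza A NS1 expressed in S. cerevisiae causes slow growth, and suppressors are detected by OD600. The parent strain without NS1 is used as positive control.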
Giardia FBPA inh: Giardia lamblia aldolase inhibition. A8B2U2. purified Giardia FBPA. Potency, µM (titrated, usually from 59.6 µM), without a hit: at the highest dose activity, negative = inhibition, usual class: inhibitors. 0.71% of 290,000 active. AID 2451; active = well fitted curve in the direction sought with a large enough effect; inconclusive = small, poorly fitted or top-dose-only effect, or another doubt; inactive = no such curve, though single readings can be large; an effect the other way counts as inactive or inconclusive; also: potency is read from the fitted curve at half-maximal effect; % is scaled to controls: 0 for no effect and ±100 for the full control effect; nearly all actives have a fitted effect of over 55% in size
Target sequence (A8B2U2 whole entry, looked up): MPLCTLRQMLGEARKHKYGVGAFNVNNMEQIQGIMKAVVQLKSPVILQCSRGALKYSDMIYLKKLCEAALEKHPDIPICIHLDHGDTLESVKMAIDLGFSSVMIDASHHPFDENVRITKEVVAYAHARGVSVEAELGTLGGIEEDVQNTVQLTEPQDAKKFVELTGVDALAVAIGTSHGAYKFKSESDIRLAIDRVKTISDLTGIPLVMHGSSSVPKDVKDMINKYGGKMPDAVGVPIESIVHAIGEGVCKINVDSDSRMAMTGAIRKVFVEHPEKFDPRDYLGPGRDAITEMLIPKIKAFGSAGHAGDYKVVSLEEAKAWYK
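Giardia FBPA (40 nM reagent) was preincubated 10 min at RT with compound (up to 57.5 uM final), then substrate plus GAPDH/TPI/NAD/arsenate coupling system with diaphorase/resazurin was added; resorufin fluorescence (525/598 nm) was read after 20 min.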
AmpC inh detg: AmpC beta-lactamase inhibition with detergent present | P00811 | AmpC hydrolysis of nitrocefin, absorbance 480 nm, 0.01% Triton | Potency, µM (top dose mostly 114 µM), for inactives: at the highest dose activity change, negative = inhibition, actives largely listed as inhibitors | 0.041% of 370,000 active | AID 485294; active = well fitted curve in the direction sought with a large enough effect; inconclusive = small, poorly fitted or top-dose-only effect, or another doubt; inactive = no such curve, though single readings can be large; an effect the other way counts as inactive or inconclusive;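 also: potency is read from the fitted curve at half-maximal effect; 0% = no-compound wells and -100% = no-enzyme wells; nearly all actives have a fitted effect of over 25% in size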
Target sequence (P00811 whole entry, looked up): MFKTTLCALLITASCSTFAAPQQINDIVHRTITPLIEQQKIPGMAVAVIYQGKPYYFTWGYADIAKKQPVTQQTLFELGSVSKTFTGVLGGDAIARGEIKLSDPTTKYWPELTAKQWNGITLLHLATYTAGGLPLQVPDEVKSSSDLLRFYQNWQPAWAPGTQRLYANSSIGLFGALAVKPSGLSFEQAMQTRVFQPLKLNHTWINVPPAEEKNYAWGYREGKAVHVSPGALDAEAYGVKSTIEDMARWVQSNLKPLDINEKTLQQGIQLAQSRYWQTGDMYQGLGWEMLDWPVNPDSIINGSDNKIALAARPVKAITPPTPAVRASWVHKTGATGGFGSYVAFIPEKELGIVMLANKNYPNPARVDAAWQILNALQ
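20 mM phosphate pH 7.0 + 0.01% (detergent screen) or 0.0001% Triton X-100; 5.3 nM AmpC reagent; cpd preinc 15 min RT; nitrocefin (800 uM stock) to start; A480 q20 s × 4 min; Activity was normalised to no-enzyme and no-compound control wells.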
SARS PLP yeast: inhibitors of SARS-CoV papain-like protease in yeast; S. cerevisiae expressing SARS-CoV PLpro, growth rescue; Potency, µM (doses to about 32.9 µM), without a hit: at the highest dose activity, positive = growth rescue, usual class: activators; 0.19% of 330,000 active; also: potency is read from the fitted curve at half-maximal effect; 0% is about no effect; nearly all actives have a fitted effect of over 55% in size
AmpC no deterg: inhibitors of E. coli AmpC beta-lactamase without detergent; AID 485341; Potency, µM (top dose mostly 57.1 µM), inactives show top-dose activity change, negative = inhibition, usual class: inhibitors; P00811; AmpC nitrocefin hydrolysis, absorbance 480 nm, 0.0001% Triton; 0.52% of 330,000 active; active = well fitted curve in the direction sought with a large enough effect; inconclusive = small, poorly fitted or top-dose-only effect, or another doubt; inactive = no such curve, though single readings can be large; an effect the other way counts as inactive or inconclusive;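 also: potency is read from the fitted curve at half-maximal effect; plate controls were no compound for no effect and no enzyme for full effect; nearly all actives have a fitted effect of over 20% in size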
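AmpC (5.3 nM in the dispensed reagent) in 20 mM phosphate pH 7.0 with 0.01% (detergent screen) or 0.0001% Triton X-100 was preincubated with compounds for 15 min at room temperature. Nitrocefin was then added from an 800 uM solution, and hydrolysis was followed at 480 nm.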
NS1 inh valid: influenza NS1 function inhibition validation; 1,400 tested, under 10 active; shares compounds with NS1 inh; activity change, negative = inhibition, % at 32.9 µM; influenza NS1 function cell assay, 15-point titration; also: 0% is about no effect
Flu PR8 replic: reduces influenza A/PR/8/34 replication in MDCK cells. MDCK infected influenza A/PR/8/34, virus titer TCID50; stronger effect = lower value. virus titer (log TCID50), log10 TCID50 at 5 µM. shares compounds with NS1 inh. 30% of 95 active; call rule not given here
* = called active by the depositor; ? = inconclusive; . = not tested or not shown. This is a sample that favours compounds with a hit; in the whole collection about 1.4% have one here. Unless noted, calls follow the shape of the full dose curve.

SMILES | NS1 inh | Giardia FBPA inh | AmpC inh detg | SARS PLP yeast | AmpC no deterg | NS1 inh valid | others
CC(C)N1C/C(=C/c2cccnc2)C(=O)/C(=C/c2cccnc2)C1 | -13% | 3% | 3% | -4% | -2% | .
O=S(=O)(c1ccc(Cl)cc1)c1nc(-c2ccccc2)oc1N1CCN(c2ccccc2)CC1 | . | . | 19% | . | . | .
CC1(c2ccc3ccccc3c2)NC(=O)N(CC(=O)Nc2cccc(S(=O)(=O)N3CCOCC3)c2)C1=O (stereo not given) | 10µM* | -1% | -10% | -3% | 4% | 17 | Flu PR8 replic=8.3
CN(CC(=O)Nc1ccc(Cl)c(C(F)(F)F)c1)C(=O)c1ccc2c(c1)OCCO2 | . | . | ? | 2% | -8% | .
Cc1ccc(C(=O)NCC(c2ccco2)N2CCOCC2)cc1 (stereo not given) | . | . | -11% | -3% | ? | .
CCCC(=O)Nc1c2c(nn1-c1cccc(Cl)c1)CS(=O)(=O)C2 | -15% | 2% | -4% | 3% | -8% | .
Cc1ccc(NC(=S)NNc2ccc([N+](=O)[O-])cc2S(=O)(=O)Nc2ccccc2C(=O)O)cc1C | 13µM* | 0% | -2% | 1% | -33% | 32
COC(OC)C1(C)C(C#N)=C(N)Oc2c1c(=O)oc1ccccc21 (stereo not given) | -1% | -6% | 8% | 1% | 5% | .
O=C(NNc1nc(-c2ccccc2)cs1)c1ccco1 | 4µM* | 9% | -7% | -12% | -39% | 11
O=C(NC(=S)Nc1ccccc1)c1cccs1 | 15% | ? | 4% | -3% | -18% | .
N#CCCN1CCN(S(=O)(=O)c2ccc(S(=O)(=O)N3CCCCCC3)cc2)CC1 | 0% | 9% | ? | -1% | -9% | .
CCOC(=O)C1=C(c2ccccc2)NC(SCC(=O)Nc2cccc(C)c2)=C(C#N)C1c1ccco1 (stereo not given) | ? | 0% | -8% | 9% | -25% | -1
CCOC(=O)c1c(/N=C/c2c(O)n(-c3ccc(F)cc3)c(=S)[nH]c2=O)sc2c1CCCC2 | 3% | -2% | 2% | -4% | -26% | .
N#CCSCC(=O)Nc1ccc(F)cc1 | 14µM* | 3% | ? | -6% | -13% | -2
O=c1cc(-c2ccccc2)c2cc(Cl)c3c(c2o1)CN(Cc1ccccc1)CO3 | . | . | 17% | . | . | .
COc1ccccc1C1=Nn2c(nnc2-c2ccccc2OC)SC1 | . | 1% | . | . | . | .
Cc1ccc(S(=O)(=O)N(C)C)cc1-n1c(SCC(=O)Nc2ccc(F)cc2)nc2ccccc2c1=O | 13µM* | 1% | 3% | 2% | 19% | 17
COc1ccc(NC(=S)NCCC(c2ccccc2)c2ccccc2)c(OC)c1 | 11µM* | -8% | ? | -2% | -35% | ?
CCOc1cc(/C=C2\C(=O)NC(=O)N(CCc3ccc(F)cc3)C2=O)ccc1O | 0.35µM* | -17% | 1% | 0% | -41% | 30
Cc1nnc(NC(=O)CSc2cn(Cc3ccccc3)c3ccccc23)s1 | 3% | 2% | -4% | -6% | -35% | .
COc1ccccc1/C=C1\CCCC2=C1Nc1nnnn1C2c1ccccc1OC (stereo not given) | ? | -13% | -8% | 15% | -57% | ? | Flu PR8 replic=8.5
COc1ccc(-c2noc(CCC(=O)O)n2)cc1 | 3.5µM* | -1% | ? | ? | 10% | -30
O=C(O)CC(CC(=O)Nc1nncs1)c1ccccc1 (stereo not given) | -5% | -1% | ? | 1% | -13% | .
Nc1cc(=O)[nH]n1C1CCN(c2ccccc2)CC1 | 14µM* | 13% | 7% | 18% | -4% | 27
CCC(C(=O)NCCN1CCN(C)CC1)n1c(C)c2cnn(-c3ccccc3)c(=O)c2c1C (stereo not given) | ? | -6% | -6% | -3% | 64% | 0
SMILES | NS1 inh | Giardia FBPA inh | AmpC inh detg | SARS PLP yeast | AmpC no deterg | NS1 inh valid | others
O=C(NNc1nc(-c2ccc(Cl)cc2)cs1)c1ccco1 | 3.2µM* | 5% | 1% | -30% | -41% | -6
Cc1ccc(NC(=O)CN(C)S(=O)(=O)c2cccs2)cc1F | -2% | -5% | 0% | -7% | -4% | .
COc1ccc(CCNC(=O)CSc2nc(N)c(C#N)c(-c3cccs3)c2C#N)cc1OC | 4.5µM* | 0% | -16% | -2% | 40% | 9
COCCCNC(=O)C1CCN(S(=O)(=O)c2c(C)noc2/C=C\c2ccc(OC)cc2)CC1 | -10% | -1% | 0% | 0% | 33% | .
Cc1ccc(C(=O)c2cnc3cc4c(cc3c2S(=O)(=O)c2ccccc2)OCCO4)cc1 | ? | -17% | -4% | -8% | -11% | .
Cn1cccc1C(=O)NC(=O)COC(=O)c1ccc(O)cc1 | 10µM* | -2% | 0% | 4% | 3% | -22
COc1ccc(/C=N/NC(N)=S)cc1OC(=O)c1cccc2ccccc12 | 2.2µM* | -1% | 0% | ? | -38% | ?
N#CCSCC(=O)Nc1ccc(Br)cc1 | 3% | 7% | -5% | 5% | -23% | .
COc1cc(C2C(C#N)=C(N)Oc3c2ccc2ccccc32)ccc1OCC(=O)Nc1ccc(C)cc1 (stereo not given) | ? | ? | -2% | 6% | -34% | .
COc1ccc(CCNC(=O)Cn2ccc3cc(S(=O)(=O)N4CCCC4)ccc32)cc1OC | 2.5µM* | 2% | -7% | 7% | 25% | -5
Cc1c(C(=O)N2CCN(Cc3ccc4c(c3)OCO4)CC2)sc2ncnc(N3CCN(c4ccccc4F)CC3)c12 | -16% | . | -2% | -2% | 142% | .
COc1cccc(NC(=O)C(Sc2nnc(-c3ccncc3)n2-c2ccc(Cl)cc2)c2ccccc2)c1 (stereo not given) | 14µM* | 13% | -2% | 5% | 144% | 2
O=C(Cn1cnc([N+](=O)[O-])n1)NCc1ccccc1 | 3.5µM* | -14% | -1% | -4% | -8% | 3
COc1ccc(CNc2ncc(-c3ccc(Br)cc3)n2C)cc1OC | 11% | ? | -14% | 3% | -9% | .
COC(CNC(=O)c1ccc2c(c1)nc(C)n2-c1cc(C)cc(C)c1)OC | -6% | 7% | 0% | 1% | 93% | .
O=C(NCCN1CCOCC1)c1ccc2c(c1)ncn2C1CCCCC1 | -1% | -1% | -3% | -4% | 10% | .
O=C(O)c1cccc(Cn2c(Cl)c(/C=N/NC(=O)c3ccccc3Cl)sc2=O)c1 | 0.79µM* | 10% | 1% | 4% | -23% | 7
NNC(=O)COc1ccc(-c2n[nH]c(C(F)(F)F)c2-c2ccc(Br)cc2)c(O)c1 | 11µM* | 0% | 1% | -1% | -44% | 2
Cc1ccccc1NC(=O)/C=C/c1ccc([N+](=O)[O-])s1 | 0% | 0% | 5% | -20% | -15% | .
